# In article PMC11062922 (Nature Chemical Biology, 2023):
# Like-named read-outs stand apart in the source and are kept apart here.
# Key:
# Design in all cases: species or system human, MV4-11 + K-562 + COLO205 + SK-N-BE2 + OVCAR-8
# MAPK14 = details: read-out: apparent Kd, n = 1
# ACAD8 = details: read-out: apparent Kd; compound concentrations: 100 nM and 1000 nM (sheet 'Samples'), CATDS: 1.7028042656885199E-2; n = 1
# AURKB = details: read-out: apparent Kd, n = 1
# BTK = details: read-out: apparent Kd, n = 1
# CDK16 = details: read-out: apparent Kd, compound concentrations: 100 nM and 1000 nM (sheet 'Samples'), n = 1
# MAP2K5 = details: read-out: apparent Kd; compound concentrations: 100 nM and 1000 nM (sheet 'Samples'), CATDS: 5.3465139975610303E-2; n = 1
# NQO1 = details: read-out: apparent Kd, compound concentrations: 100 nM and 1000 nM (sheet 'Samples'), n = 1
# TNK2 = details: read-out: apparent Kd, n = 1
# BMPR1B = details: read-out: apparent Kd, n = 1
# DDR2 = details: read-out: apparent Kd, n = 1
# EPHA5 = details: read-out: apparent Kd, n = 1
# EPHB1 = details: read-out: apparent Kd, n = 1
# EPHB6 = details: read-out: apparent Kd, n = 1
# CDK17 = details: read-out: apparent Kd; compound concentrations: 100 nM and 1000 nM (sheet 'Samples'), CATDS: 3.3819881865538602E-2; n = 1
# CDKL5 = details: read-out: apparent Kd, compound concentrations: 100 nM and 1000 nM (sheet 'Samples'), n = 1
# FLT4 = details: read-out: apparent Kd, compound concentrations: 100 nM and 1000 nM (sheet 'Samples'), n = 1
# PLK4 = details: read-out: apparent Kd, compound concentrations: 100 nM and 1000 nM (sheet 'Samples'), n = 1
# PRKD2 = details: read-out: apparent Kd, compound concentrations: 100 nM and 1000 nM (sheet 'Samples'), n = 1
# JAK2 = details: read-out: apparent Kd, compound concentrations: 100 nM and 1000 nM (sheet 'Samples'), n = 1
# [1] = compound concentrations:100 nM and 1000 nM (sheet 'Samples')
smiles,measurement,setting,value
Cc1cccc(-c2cc(-c3c[nH]nc3-c3ccccn3)ccn2)c1 [GW679395X],potency estimated from few doses,MAPK14; [1],1290 nM
Cl.Cl.Cl.c1ccc(Oc2ccc(Nc3ccnc4cc(-c5ccc(CN6CCNCC6)o5)ccc34)cc2)nc1.c1ccc(Oc2ccc(Nc3ccnc4cc(-c5ccc(CN6CCNCC6)o5)ccc34)cc2)nc1 [GW567142A],potency estimated from few doses,ACAD8,2040 nM
same,potency estimated from few doses,"AURKB; compound concentrations: 100 nM and 1000 nM (sheet 'Samples'), CATDS: 2.12373497583834E-2",952 nM
same,potency estimated from few doses,"BTK; compound concentrations: 100 nM and 1000 nM (sheet 'Samples'), CATDS: 2.14657129362281E-2",922 nM
same,potency estimated from few doses,CDK16; CATDS: 1.6285845495215501E-2,2450 nM
same,potency estimated from few doses,MAP2K5,111 nM
same,potency estimated from few doses,NQO1; CATDS: 1.8216900253795E-2,1580 nM
same,potency estimated from few doses,"TNK2; compound concentrations: 100 nM and 1000 nM (sheet 'Samples'), CATDS: 8.9201711222799504E-2",47.3 nM
CCN(CC)CCOc1ccc(Nc2ncc3cc(-c4c(Cl)cccc4Cl)c(=O)n(C)c3n2)cc1 [SB-601273],potency estimated from few doses,BMPR1B; [1],239 nM
same,potency estimated from few doses,BTK; [1],318 nM
same,potency estimated from few doses,DDR2; [1],319 nM
same,potency estimated from few doses,EPHA5; [1],135 nM
same,potency estimated from few doses,EPHB1; [1],10.6 nM
same,potency estimated from few doses,EPHB6; [1],175 nM
same,potency estimated from few doses,MAPK14; [1],678 nM
same,potency estimated from few doses,TNK2; [1],87.3 nM
CC(C)c1nc(-c2cccc(NS(=O)(=O)c3ccccc3)c2)c(-c2ccnc(Nc3ccc4c(c3)CN(C)CC4)n2)s1 [GSK1649598A],potency estimated from few doses,"BTK; compound concentrations: 100 nM and 1000 nM (sheet 'Samples'), CATDS: 1.37109395342906E-2",1210 nM
same,potency estimated from few doses,CDK16; CATDS: 3.5928247701673299E-2,112 nM
same,potency estimated from few doses,CDK17,124 nM
same,potency estimated from few doses,CDKL5; CATDS: 3.80366995063171E-2,101 nM
same,potency estimated from few doses,"EPHB6; compound concentrations: 100 nM and 1000 nM (sheet 'Samples'), CATDS: 1.8057075383437201E-2",489 nM
same,potency estimated from few doses,FLT4; CATDS: 1.55100813228086E-2,772 nM
same,potency estimated from few doses,PLK4; CATDS: 4.8867140762819797E-2,66.8 nM
same,potency estimated from few doses,PRKD2; CATDS: 5.2743679485786801E-2,59.3 nM
same,potency estimated from few doses,"TNK2; compound concentrations: 100 nM and 1000 nM (sheet 'Samples'), CATDS: 1.5113768238236E-2",842 nM
CS(=O)(=O)CCNCc1ccc(-c2ccc3ncnc(Nc4ccc(OCc5cccc(F)c5)c(C(F)(F)F)c4)c3c2)o1 [GW576484X],potency estimated from few doses,"EPHA5; compound concentrations: 100 nM and 1000 nM (sheet 'Samples'), CATDS: 6.1198720687785702E-2",1290 nM
O=C1N=C(NCc2cccs2)SC1Cc1ccc2ncccc2c1 (stereo not shown) [RO4629078-000],potency estimated from few doses,"AURKB; compound concentrations: 100 nM and 1000 nM (sheet 'Samples'), CATDS: 8.1625100314479202E-3",1200 nM
same,potency estimated from few doses,"BTK; compound concentrations: 100 nM and 1000 nM (sheet 'Samples'), CATDS: 1.32457116906247E-2",360 nM
same,potency estimated from few doses,CDKL5; CATDS: 6.9445234986253998E-3,2320 nM
same,potency estimated from few doses,"EPHA5; compound concentrations: 100 nM and 1000 nM (sheet 'Samples'), CATDS: 1.5844356878219199E-2",259 nM
same,potency estimated from few doses,"EPHB1; compound concentrations: 100 nM and 1000 nM (sheet 'Samples'), CATDS: 1.5393002457868701E-2",272 nM
same,potency estimated from few doses,FLT4; CATDS: 1.2746443799933199E-2,389 nM
same,potency estimated from few doses,PLK4; CATDS: 1.60355035004788E-2,254 nM
same,potency estimated from few doses,PRKD2; CATDS: 7.0804860166384202E-3,2110 nM
same,potency estimated from few doses,"TNK2; compound concentrations: 100 nM and 1000 nM (sheet 'Samples'), CATDS: 1.95530569334194E-2",183 nM
CN1C(=O)c2ccccc2N(C)c2nc(Nc3cnn(C4CCNCC4)c3)ncc21 [XMD-17-51],potency estimated from few doses,"AURKB; compound concentrations: 100 nM and 1000 nM (sheet 'Samples'), CATDS: 0.169613052671825",6.84 nM
same,potency estimated from few doses,"BMPR1B; compound concentrations: 100 nM and 1000 nM (sheet 'Samples'), CATDS: 1.5845545997130402E-2",986 nM
same,potency estimated from few doses,"DDR2; compound concentrations: 100 nM and 1000 nM (sheet 'Samples'), CATDS: 2.76833558022507E-2",189 nM
same,potency estimated from few doses,JAK2; CATDS: 1.8456350462982201E-2,580 nM
same,potency estimated from few doses,PLK4; CATDS: 4.7474552673817297E-2,56.7 nM
same,potency estimated from few doses,PRKD2; CATDS: 1.4106382440731599E-2,1620 nM
O=C1N=C(NCCc2cccc(Cl)c2)S/C1=C\c1ccc2ncccc2c1 [RO4509201-000],potency estimated from few doses,JAK2; CATDS: 7.2632093710390006E-2,736 nM
COc1ccc(-n2cnc3c(N)ncnc32)cc1 [SKF-97236],potency estimated from few doses,"MAPK14; compound concentrations: 100 nM and 1000 nM (sheet 'Samples'), CATDS: 0.140639496900372",1390 nM
Cc1ccc(O)cc1Nc1ccnc2cc(-c3ccccn3)ccc12.Cl [GW440139A],potency estimated from few doses,"BMPR1B; compound concentrations: 100 nM and 1000 nM (sheet 'Samples'), CATDS: 2.7107507605443299E-2",941 nM
same,potency estimated from few doses,"EPHA5; compound concentrations: 100 nM and 1000 nM (sheet 'Samples'), CATDS: 4.7155213926178503E-2",97.2 nM
same,potency estimated from few doses,"EPHB1; compound concentrations: 100 nM and 1000 nM (sheet 'Samples'), CATDS: 5.4162955802276501E-2",67.7 nM
Cc1cccc(Nc2nc(NCCN)ncc2C(N)=O)c1 [GSK1292139B],potency estimated from few doses,PRKD2; CATDS: 7.4938194739321201E-2,1250 nM
Cl.Oc1cccc(Nc2ccnc3cc(-c4ccncc4)ccc23)c1 [GW494601A],potency estimated from few doses,"BMPR1B; compound concentrations: 100 nM and 1000 nM (sheet 'Samples'), CATDS: 3.10657492682959E-2",211 nM
same,potency estimated from few doses,"EPHA5; compound concentrations: 100 nM and 1000 nM (sheet 'Samples'), CATDS: 3.7293479964616502E-2",113 nM
same,potency estimated from few doses,"EPHB1; compound concentrations: 100 nM and 1000 nM (sheet 'Samples'), CATDS: 2.51104508673669E-2",479 nM
same,potency estimated from few doses,FLT4; CATDS: 2.2541605457452998E-2,773 nM
CCn1cc(-c2ccnc3[nH]c(-c4cccc(CN(C)C)c4)cc23)c(-c2ccc(NC(=O)N(C)C)cc2)n1 [GSK1070916],potency estimated from few doses,AURKB; [1],594 nM
same,potency estimated from few doses,DDR2; [1],1830 nM
O=C1N=C(NCC(CO)c2ccccc2)S/C1=C\c1ccc2ncccc2c1 (stereo not shown) [RO4582641-000],potency estimated from few doses,CDKL5; CATDS: 6.3730815830875698E-2,1510 nM
COc1cc(Nc2ccnc3cc(-c4ccncc4)ccc23)cc(OC)c1OC.Cl [GW494610A],potency estimated from few doses,"AURKB; compound concentrations: 100 nM and 1000 nM (sheet 'Samples'), CATDS: 5.7571781244095399E-2",90.3 nM
same,potency estimated from few doses,"BMPR1B; compound concentrations: 100 nM and 1000 nM (sheet 'Samples'), CATDS: 3.91672481095015E-2",233 nM
same,potency estimated from few doses,"EPHB1; compound concentrations: 100 nM and 1000 nM (sheet 'Samples'), CATDS: 2.3499572328162702E-2",1250 nM
same,potency estimated from few doses,"EPHB6; compound concentrations: 100 nM and 1000 nM (sheet 'Samples'), CATDS: 2.9510558776715799E-2",536 nM
NC1=NC(=O)/C(=C/c2ccc3ncccc3c2)S1 [RO4569139-000],potency estimated from few doses,JAK2; CATDS: 8.9240627559774202E-2,708 nM
COc1ccc(Nc2nccc(N3CCC(NC(=O)Nc4ccc5c(c4)OCO5)C3)n2)cc1 (stereo not shown) [GSK1379745A],potency estimated from few doses,"BMPR1B; compound concentrations: 100 nM and 1000 nM (sheet 'Samples'), CATDS: 0.106136196425884",316 nM
same,potency estimated from few doses,NQO1; CATDS: 4.3711719751433897E-2,1250 nM
